Cardio protect = cardioprotection against H2O2-induced cell death, primary screen, uHTS, H9c2 cells, ATPLite luminescence; AID 588492, 2011; 360,000 tested, 0.63% active; H9c2 cardiomyocytes, H2O2 injury protection, 2 h; protection from H2O2 cell death, % at 20 µM;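 active = compounds giving at least 50% protection of heart cells from peroxide-induced death in the single-dose screen, raw or plate-pattern-corrected value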;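 also: 0% = DMSO wells with peroxide and 100% = DMSO wells without peroxide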
aDG glyco act = activators of alpha-DG glycosylation, primary screen, uHTS, Pro5-aDG cells, AlphaScreen | activation, % at 10 µM | AID 624168, 2012 | alpha-DG glycosylation AlphaScreen (IIH6); 0% Pro5, 100% B10-LARGE cell signal | 360,000 tested, 0.22% active;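 active = activation of at least 8% versus controls, or a plate z-score of at least 8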;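 also: Pro5 are CHO cells carrying HIG-tagged alpha-DG that lacks glycosylation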
MPTP block = mitochondrial permeability transition pore inhibitors, primary screen, biochemical, isolated mouse mitochondria, absorbance; Ca2+ swelling absorbance, 30 min; inhibition, % at 10 µM; 360,000 tested, 1.4% active; AID 602449, 2012;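 active = inhibition of 50% or more, scaled per plate between neutral and stimulator controls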;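 also: 0% = DMSO wells given calcium and 100% = 1 mM EGTA wells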
FAS TE block = FAS thioesterase domain inhibitors, primary screen, biochemical, fluorescence intensity, uHTS; inhibition, % at 15 µM; 360,000 tested, 0.67% active; AID 602261, 2012; recombinant FAS-TE, OMFH fluorogenic substrate, fluorescence endpoint; Fatty acid synthase (Homo sapiens), P49327;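 active = compounds whose normalised, plate-corrected inhibition of enzyme fluorescence in the single-dose primary screen is 50% or more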;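 also: 0% = DMSO with enzyme and 100% = substrate without enzyme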
Yeast superoxide = reduction of superoxide in aged yeast, primary screen, HTS. S. cerevisiae aged cells, superoxide DHE fluorescence; stronger effect = lower value. superoxide response (% of plate mean), % at 10 µM. 330,000 tested, 0.18% active;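 active = superoxide response under a set limit, about three screen SD below normal, cut at about 65% in these data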;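 also: yeast aged for seven days with compound at 30 °C before DHE staining; 100% = average MFI of all compound-treated wells on the plate with controls excluded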
SUMO Mot1 rescue = yeast Mot1-301 growth rescue at high temperature, primary screen, SUMOylation pathway inhibitor project, S. cerevisiae, ATP luminescence, 38.5C. S. cerevisiae Mot1-301 growth rescue; percent above DMSO median, 100 means doubled. growth rescue, % at 18.8 µM. 320,000 tested, 1% active. AID 2716, 2010;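 active = every valid replicate shows activation above 250% relative to neutral control wells; inactive = the rest, any valid replicate at or below 250%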;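 also: OY570 slx delta 5 strain wells were the positive control but not used for scaling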
* = called active by the depositor; nt = not tested or not shown; ! = not active in a repeat. The list is not random: actives were taken first. Their share in the collection is about 3.8%.

SMILES	Cardio protect	aDG glyco act	MPTP block	FAS TE block	Yeast superoxide	SUMO Mot1 rescue
CC1Nc2ncnc(N3CCN(c4ccccc4)CC3)c2N(Cc2ccc(Cl)cc2)C1=O (configuration not stated)	61*	0	0	20	97	-21
CCN1C[C@@H]2[C@@H]3C(=O)N(Cc4ccccc4)C(=O)[C@@H]3[C@](Cc3ccccc3)(C1=O)N2C(=O)c1ccc(C)cc1	2	0	1	-1	nt	nt
COc1ccc(N=c2ssnc2Cl)cc1	1	0	-1	-2	91	22
CCN(CC)S(=O)(=O)c1cccc(C(=O)N[C@H](C(=O)Nc2nc3ccccc3s2)C(C)C)c1	-12	0	5	-18	95	-11
CN1CCN(c2ccc(-c3cccc(NC(=O)COc4ccc(Cl)cc4)c3)nn2)CC1	-11	1	0	1	98	-4
COc1ccc([C@H]2CC(=O)C=C(c3c(OC)cccc3OC)C2)cc1	-5	0	0	24	98	15
COc1ccc(C2(CNC(=O)c3cccc([N+](=O)[O-])c3)CCOCC2)cc1OC	-1	0	-5	-3	89	1
Cc1ccc(OCc2ccc(C(=O)NN)o2)c([N+](=O)[O-])c1	7	0	3	-5	82	6
CC(=O)NC(C)c1cc(Cl)c2cccnc2c1O (configuration not stated)	58*	1	-1	-5	111	-15
COc1cccc(OC)c1C(=O)Nc1cc(C)nn1-c1nc2ccccc2[nH]1	77*	0	-2	33	88	-5
C[C@@H]1CCC2[C@](C)(CO)[C@@H](O)CC[C@]2(C)[C@@]12C[C@](CO)(CC(=O)O)CO2 (some centres not stated)	3	0	0	-3	109	-12
COc1cc(C(=O)NCCC(=O)NC2CCCCC2)cc(OC)c1OC	5	0	-1	-5	111	-19
Cc1nnsc1Sc1ccccc1C(=O)O	3	0	-1	-6	108	376*
O=C(NCc1ccc(F)cc1)C1CCC(CNc2c(N3CCCCC3)c(=O)c2=O)CC1 (configuration not stated)	1	0	1	-1	63*	-8
Cc1c(C(=O)Nc2nc(-c3ccccn3)cs2)oc2ccccc12	54*	1	-1	14	96	47
S=C(Nc1ccc(Cl)cc1Cl)Nc1ccccc1Oc1ccccc1	-32	0	34	18	100	0
Cc1csc(NC(=O)c2ccc(Cn3nc(C)c(Br)c3C)o2)n1	-19	1	5	3	100	152
O=C1C2CC=CCC2C(=O)N1c1ccc(NCCc2ccc(Cl)cc2)c([N+](=O)[O-])c1 (configuration not stated)	-7	0	4	11	100	-11
COc1ccc2[nH]c(=O)c(CN(Cc3cccs3)S(=O)(=O)c3cccc4nsnc34)cc2c1	73*	0	-1	11	103	nt
CC1CC(C)CN(C(=O)COC(=O)c2ccc(Cl)nc2)C1 (configuration not stated)	16	0	2	-5	nt	nt
Cc1ccc(NC(=S)NNc2ncc(C(F)(F)F)cc2Cl)cc1	-6	0	-6	-2	99	-2
Cc1ccc(Cl)c(OCCN2CCc3ccccc3C2)c1	-1	1	2	38	98	323*
O=C(COc1nsnc1N1CCOCC1)N/N=C/c1ccccc1O	73*	1	0	-4	109	240
CCc1nc2c(OCC(=O)C(C)(C)C)cccn2c1N(C)C(=O)Nc1ccccc1OC	4	2	1	-1	nt	nt
O=C(Cc1nnc(NC(=O)Nc2ccccc2)s1)Nc1ccccc1	1	0	4	-4	99	6
SMILES	Cardio protect	aDG glyco act	MPTP block	FAS TE block	Yeast superoxide	SUMO Mot1 rescue
COc1ccc(NC(=O)N(C)C[C@H]2Oc3c(NC(=O)c4nc5ccccc5s4)cccc3C(=O)N([C@@H](C)CO)C[C@H]2C)cc1	14	0	-1	4	84	6
Cc1cc2oc(C(=O)N3CCN(Cc4ccccc4)CC3)c(C)c2cc1C	1	0	3	27	83	0
COc1ccc(NC(=O)CSc2nc(N)c(C(=O)Nc3ccc(N(C)C)cc3)s2)cc1	-18	1	2	-9	87	-11
COc1ccc(NC(=O)c2ccc3ccccc3n2)cc1S(=O)(=O)N1CCCCC1	-5	0	2	28	110	-6
COc1cc(CCNc2ccc3nnc(-c4ccccc4)n3n2)cc(OC)c1OC	56*	2	0	-5	87	1
CCCN1C(=O)c2cc(C(=O)Nc3cccc(C(C)=O)c3)ccc2C1Nc1cccc(C(C)=O)c1 (configuration not stated)	52*	0	4	6	84	-17
CCOc1nc(-c2ccccc2)ccc1-c1noc(-c2cccs2)n1	-5	0	-2	6	103	nt
Cc1ccc(-c2cc(N)n[nH]2)cc1	-5	0	0	-9	89	-29
O=C(c1ccc(COc2ccc(Cl)cc2)o1)N1CCN(Cc2ccc3c(c2)OCO3)CC1	-16	0	0	42	82	402*
CCCCNCCOCCOc1ccc(F)cc1	-4	0	1	-7	100	304*
O=C(NCc1ccc(F)cc1)c1cc(C2CCCCN2S(=O)(=O)c2ccc(F)cc2F)on1 (configuration not stated)	1	0	2	14	nt	nt
CC1CCN(Cc2c(C(=O)N/N=C/c3cc(Br)ccc3O)nnn2-c2nonc2N)CC1	64*	1	-1	19	100	-19
CC1Cc2ccccc2N1C(=O)COC(=O)c1n[nH]c(=O)c2ccccc12 (configuration not stated)	54*	0	-1	0	100	-2
CNc1nc(Nc2ccc(C)c(Cl)c2)c2cnn(C)c2n1	-10	0	2	4	94	32
COc1cc(-c2coc3c(C(=O)NCc4ccc(N(C)C)cc4)cccc23)ccc1O	-13	0	0	18	nt	nt
CC[C@@H]1CC=C[C@H]2[C@H]1C(=O)N(Cc1ccccc1)[C@H]2c1ccoc1	-20	0	1	27	nt	679*
O=c1[nH]c(N2CCOCC2)cc2ccccc12	56*	0	-1	5	113	6
CC1CCCCN1C(=O)CN1C(=O)c2ccccc2S1(=O)=O (configuration not stated)	-2	0	-2	-5	106	-11
COc1ccc(Cl)cc1NC(=O)CN(C)C(=O)c1ccc(OCc2ccccc2)c(OC)c1	-8	0	-2	21	88	-7
COc1ccccc1N1CCN(CCCOc2ccc(F)cc2)CC1	-5	0	1	-4	96	7

Assay outcomes as filed in PubChem.
